IL1B secr inh = inflammasome signaling inhibition, IL-1 beta readout; 360,000 tested, 4.7% active; activity change, % at 57.5 µM; THP-1 LPS/ATP IL-1B secretion, AlphaLISA, 16 h; stronger effect = lower value; AID 743279; in the data active = activity change below about -50%; inconclusive = mostly about -30% to -49%; also: % is scaled to controls: 0 for no effect and ±100 for the full control effect
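Secreted IL-1B measured by AlphaLISA bead assay after 16 h compound exposure of THP-1 cells; compounds (final up to 57.5 uM) added 1 h before LPS (250 ng/mL) and ATP (1.25 mM) stimulation; lower signal means less secretion.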
HepG2 viability = HepG2 cytotoxicity, counter-screen for TGF-b inhibitors; HepG2 CAGA-GFP viability, ATP luminescence, 18 h; Potency, µM (top dose mostly 46.1 µM), for the others: top-dose activity change, negative = cytotoxicity, most hits filed as cytotoxic; 410,000 tested, 0.76% active; also: potency is read from the fitted curve at half-maximal effect
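HepG2 CAGA-GFP cells (1000/well, DMEM with 1% FBS) received compound, then TGF-beta at 500 pg/mL final, and were incubated 18 hours at 37 degrees C. Viability was read by CellTiter-Glo luminescence. Media-only wells were set as complete cell-killing and DMSO as no toxicity.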
TGFb SMAD3 inh = TGF-b pathway inhibition; Potency, µM (top dose mostly 46.1 µM), for inactives: at the highest dose activity, negative = inhibition, usual class: inhibitors; 410,000 tested, 1.2% active; HepG2 CAGA-GFP TGF-b/SMAD3 reporter, GFP fluorescence, 18 h; TGF-beta stimulated, 500 pg/mL final; also: potency is read from the fitted curve at half-maximal effect; % is scaled to controls: 0 for no effect and ±100 for the full control effect; nearly all actives have a fitted effect of over 65% in size
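Cell-based qHTS in HEPG2 carrying a CAGA-GFP Smad reporter; compounds added before 500 pg/mL final TGF-beta, 18 h incubation at 37 degrees C, GFP fluorescence quantified per cell by imaging cytometry.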
DT40 TDP1 no CPT = qHTS for Inhibitors of human tyrosyl-DNA phosphodiesterase 1 (TDP1): qHTS in cells in absence of CPT. Potency, µM (series often up to 46.2 µM), for inactives: top-dose activity change, negative = growth inhibition, hits mostly inhibitors. DT40 Tdp1-/- hTDP1 cells, no CPT, ATP luminescence, 48 h. AID 686978, 2013. 420,000 tested, 15% active; also: potency is read from the fitted curve at half-maximal effect; % is scaled to controls: 0 for no effect and ±100 for the full control effect; nearly all actives have a fitted effect of over 55% in size
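A cellular qHTS used chicken DT40 cells lacking endogenous Tdp1 but carrying stably transfected human TDP1. Compounds were applied without camptothecin, and cell growth kinetics were judged by ATP-dependent luminescence after ≥48 hr.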
DT40 TDP1 CPT = growth inhibition of DT40 Tdp1-/-;hTDP1 cells with camptothecin (screen for TDP1 inhibitors) | Potency, µM (highest dose often 46.2 µM), inactives show at the top dose activity change, negative = growth inhibition, hits mostly inhibitors | 420,000 tested, 12% active | AID 686979 | chicken DT40 Tdp1-/-;hTDP1 cells + 20 nM CPT, ATP luminescence, 48 h; also: potency is read from the fitted curve at half-maximal effect; % is scaled to controls: 0 for no effect and ±100 for the full control effect; nearly all actives have a fitted effect of over 55% in size
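Chicken DT40 Tdp1-/- cells complemented with human TDP1, 400 cells/well, exposed to compounds plus 20 nM camptothecin for at least 48 h at 37 C; viability read as ATP content by CellTiter-Glo luminescence.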
S-ASM inh = inhibitors of human secretory acid sphingomyelinase | P17405 | placental ASM, HMU-PC fluorogenic substrate, 60 min | Potency, µM (titrated, usually from 57.5 µM), for the others: at the highest dose activity change, negative = inhibition, actives largely listed as inhibitors | 340,000 tested, 0.006% active | AID 504937; also: potency is read from the fitted curve at half-maximal effect
Target sequence (P17405 47-631 limits assumed): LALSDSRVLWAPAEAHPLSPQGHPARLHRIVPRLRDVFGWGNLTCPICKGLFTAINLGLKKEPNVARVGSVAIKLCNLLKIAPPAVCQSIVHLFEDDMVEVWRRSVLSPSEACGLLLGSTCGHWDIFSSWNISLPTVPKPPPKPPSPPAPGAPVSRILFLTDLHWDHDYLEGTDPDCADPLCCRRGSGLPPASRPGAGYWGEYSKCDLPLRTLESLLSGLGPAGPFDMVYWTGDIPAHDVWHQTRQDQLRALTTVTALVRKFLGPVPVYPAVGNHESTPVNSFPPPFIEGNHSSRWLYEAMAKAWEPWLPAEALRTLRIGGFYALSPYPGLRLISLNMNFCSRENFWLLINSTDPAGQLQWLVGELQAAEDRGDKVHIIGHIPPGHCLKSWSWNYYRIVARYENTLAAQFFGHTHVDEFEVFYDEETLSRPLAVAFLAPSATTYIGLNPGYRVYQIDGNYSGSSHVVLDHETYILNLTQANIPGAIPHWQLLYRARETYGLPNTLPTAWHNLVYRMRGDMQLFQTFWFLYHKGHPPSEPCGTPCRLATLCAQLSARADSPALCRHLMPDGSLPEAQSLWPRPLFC
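Steps: dispense placental human ASM, pin compound, wait 10 min at room temperature, add HMU-PC0 substrate at 9 uM final, incubate 60 min at 37 °C, add stop solution raising pH to 10, read fluorescence.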
The depositor's hits bear a star; i = inactive; ? = inconclusive; / = no result shown; [ ] = another dose, or the depositor's remark. Sampled rows, rich in hits. Any-hit rate of the full collection: about 19%. Unless noted, calls follow the shape of the dose curve; as a rule, active = well fitted curve in the direction sought with a large enough effect; inconclusive = small, poorly fitted or top-dose-only effect, or another doubt; inactive = no such curve, though single readings can be large; an effect the other way counts as inactive or inconclusive.

SMILES	IL1B secr inh	HepG2 viability	TGFb SMAD3 inh	DT40 TDP1 no CPT	DT40 TDP1 CPT	S-ASM inh
CC1=C(C(=O)OCc2ccc3c(c2)OCO3)C(c2ccc(O)c([N+](=O)[O-])c2)NC(=O)N1 (stereo not drawn)	48.3	10.0%	-1.1%	?	-10.2%	0.0%
CCC(C)C(NC(=O)C1CCC(C)CC1)C(=O)Nc1ccc(OC)cc1 (stereo not drawn)	-1.3	-16.2%	17.2%	-20.9%	?	-0.7%
CC1(C)CC2CN(C(=O)Cc3ccccc3)C(C)(C2)C1 (stereo not drawn)	-2.0	-13.6%	5.8%	16.4µM*	?	3.5%
CCOc1ccc(C(=O)Nc2ccc(C(=O)N3CCOCC3)cc2)c(OCC)c1	i	24.2%	1.2%	13µM*	?	0.0%
NC(=O)COc1ccccc1/C=C1/SC(=O)N(CC(=O)N2CCc3ccccc3C2)C1=O	-18.9	-24.5%	-4.9%	18.4µM*	20.6µM*	-4.5%
CCN(CC)CCOCCOc1cc(C)c(Cl)c(C)c1	-4.3	-31.7%	-2.4%	17.8µM*	23.1µM*	0.2%
O=C(CCS(=O)(=O)c1cc(Br)cc2c1N(C(=O)C1CC1)CC2)Nc1ccc(F)cc1	/	-7.8%	-14.5%	-4.2%	-3.5%	/
O=C(CCn1c(=O)c2cccn2c2cccnc21)N1CCN(c2cccc(Cl)c2)CC1	22.9	2.6%	?	14.6µM*	18.4µM*	-12.6%
O=C(Cn1c(=O)n2nc(-c3cccc(F)c3)nc2c2ccccc21)N1CCN(c2ccccc2F)CC1	/	11.9%	1.2%	?	-11.8%	/
COc1ccc(S(=O)(=O)N2CCN(C)CC2c2ccccc2)cc1OC (stereo not drawn)	-0.8	-0.8%	8.7%	-5.6%	-18.5%	/
NC(=O)CSc1oc(-c2ccc(F)cc2)nc1S(=O)(=O)c1ccccc1	-2.7	-5.8%	-0.1%	-14.8%	-8.9%	-0.1%
C/C(=N/Nc1ccc([N+](=O)[O-])cc1)c1c[nH]c2ccccc12	-4.3	-20.5%	-3.1%	?	?	-11.4%
CCN(CCCNC(=O)Cn1ncc2c3ccccc3n(C)c2c1=O)c1cccc(C)c1	/	3.1%	1.1%	?	?	/
CCOC(=O)C1CCN(C(=O)c2cccc(S(=O)(=O)N3c4ccccc4CC3C)c2)CC1 (stereo not drawn)	3.9	-3.7%	-1.9%	?	?	2.2%
COc1ccccc1C1CC(=O)NC(C)=C1C(=O)OC1CCCCCC1 (stereo not drawn)	/	-3.7%	?	13µM*	20.6µM*	/
O=C(COc1ccccc1Cl)NNC(=O)Cn1[nH]c(=O)c2ccccc2c1=O	5.9	5.3%	-1.0%	?	9.2µM*	2.2%
CC1=NN(c2ccccc2)C(=O)/C1=C\c1cn(CCC#N)nc1-c1ccc(Cl)cc1	-85.2*	-61.4%	?	?	?	-25.6%
Nc1nonc1-c1nc2ccccc2n1CC(=O)Nc1ccccc1	-11.4	40.0%	30.8%	?	6.51µM*	-2.6%
Cc1ccc(S(=O)(=O)Nc2cccc3ncccc23)cc1	32.0	-3.1%	2.0%	-24.1%	?	-0.7%
COc1ccc(CCNC(=O)C2=C(C)C(=O)OC23CCCCC3)c(OC)c1OC	/	-12.6%	/	?	?	/
C#CCCC/C(=C\C(=O)N(C)[C@H](C(=O)N(C)[C@H](C(=O)N(C)[C@H](C(=O)N(C)[C@H](C(N)=O)C(C)C)C(C)C)C(C)C)C(C)C)OC	-18.8	-3.0%	?	18.4µM*	20.6µM*	6.3%
COc1ccc2c(c1)cc(CNc1ccc(OC)c(OC)c1)c(=O)n2CC(=O)Nc1ccc(F)cc1	/	-0.3%	4.0%	/	/	/
COc1ccc(OCC2c3cc(OC)c(OC)cc3CCN2C(=O)c2ccc(F)cc2)cc1 (stereo not drawn)	/	-10.5%	-7.4%	?	-28.0%	/
COc1ccc2c(c1)C(SCC(=O)NCCc1ccc(Cl)cc1)CC(C)(C)O2 (stereo not drawn)	-12.7	-29.6%	?	?	16.4µM*	-0.7%
CCCS(=O)(=O)NC(=O)C1(C)CCN(C(=O)Cc2ccc(OC)c(OC)c2)C1 (stereo not drawn)	-2.6	2.6%	20.7%	2.0%	8.4%	/
SMILES	IL1B secr inh	HepG2 viability	TGFb SMAD3 inh	DT40 TDP1 no CPT	DT40 TDP1 CPT	S-ASM inh
CCCc1nc2oc3c(NCc4ccccn4)ncnc3c2c2c1COC(C)(C)C2	-10.0	-14.0%	-12.5%	14.6µM*	14.6µM*	-0.1%
CCCOC(=O)c1ccc(N)cc1	/	/	/	-11.8%	2.2%	/
CCOc1ccc(-c2ccc(NS(=O)(=O)c3cc(C)ccc3OC)cc2)nn1	/	-20.5%	-7.0%	23.1µM*	13µM*	/
CN1OC[C@@H]2CN[C@H](c3ccc(-c4cc5ccccc5o4)cc3)C[C@@H]21	-9.8	-34.0%	-16.0%	23.1µM*	16.4µM*	/
O=C1CC[C@@H](C(=O)N[C@H]2C[C@@H]2c2ccccc2)N1	/	/	/	-14.5%	0.4%	/
CC(=O)c1ccc(NS(=O)(=O)c2cc3c(cc2C)N(C)CCO3)cc1	38.2	-44.2%	-13.4%	?	10.3µM*	0.1%
Cc1cccc(C(=O)NCc2nc(-c3cccc(NC(=O)c4ccoc4C)c3)oc2C)n1	/	/	/	13µM*	2.1%[9.04 µM]	/
C=CCCC(=O)Nc1nc(C)c(-c2csc(Nc3ccccc3OC)n2)s1	-22.5	9.3%	-22.1%	7.31µM*	6.51µM*	-15.2%
Cc1ccc(CCNC(=O)CCCn2nc(C)c3c(C)n(-c4ccc(C)cc4)nc3c2=O)cc1	-3.7	4.6%	?	?	14.6µM*	-3.9%
COc1ccc2c(Sc3ccccc3)c(C(=O)NCCCN3CCCCC3)[nH]c2c1	/	-105.5%	/	18.4µM*	?	/
CCCC(CCC)C(=O)Nc1cccc(-c2nc3cccnc3s2)c1C	/	-30.3%	-0.2%	-13.9%	-7.7%	/
COC(=O)N/N=C/c1cccc(OCCSc2ccc(Cl)cc2)c1	-21.6	1.9%	?	?	?	-18.1%
CCO[C@H]1OC(C(=O)N2CCN(Cc3ccc4c(c3)OCO4)CC2)=C[C@@H](C2CC2)[C@@H]1CCCO	-9.3	-23.2%	?	?	?	2.8%
COc1ccc(OC)c(C(=O)Cn2nnc(-c3ccc(N4CCOCC4)cc3)n2)c1	-16.2	9.0%	1.7%	0.6%	-8.3%	11.5%
COC(=O)[C@]12CCCCC=C1N(Cc1cccc3ccccc13)C(=O)[C@H](CC(=O)N1CCN(C(=O)c3ccco3)CC1)C2	-18.7	/	/	?	?	/
Cc1c(CCOC(=O)CC23CC4CC(CC(C)(C4)C2)C3)sc[n+]1CC(=O)c1ccccc1	-80.5*	-101.7%	?	16.4µM*	16.4µM*	?
O=C(c1ccc(N2CCCC2=O)cc1)N1CCN(c2cccc(C(F)(F)F)c2)CC1	?	-26.2%	-16.9%	23.1µM*	16.4µM*	-3.1%
CCCNC(=O)C(=O)NCC(c1ccc2c(c1)OCO2)N1CCOCC1 (stereo not drawn)	/	3.0%	0.0%	-5.4%	4.6%	/
